This note sets out measurements from the supplement of paper PMC5641865, “A screen for kinase inhibitors identifies antimicrobial imidazopyridine aminofurazans as specific inhibitors of the Listeria monocytogenes PASTA kinase PrkA” (The Journal of Biological Chemistry, 2017).

Each structure is given as a SMILES string. ± gives the standard deviation of the averaged measurements.
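Note: End-point A600 read in BHI broth at 37 °C with 2% DMSO, inhibition computed as (1 − OD with compound plus ceftriaxone ÷ OD with ceftriaxone only) × 100.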

The test concerns Listeria monocytogenes 10403S. Briefly: growth inhibition relative to ceftriaxone-alone control; higher = stronger potentiation of ceftriaxone growth inhibition. The conditions noted are these: 10 µM; ceftriaxone 1 ug/ml; 12 h.
In the case of `COc1cc(N2CCC(N3CCN(C)CC3)CC2)ccc1Nc1ncc(Cl)c(Nc2ccccc2S(=O)(=O)C(C)C)n1`, the growth inhibition came to 79.1 ± 24%.
`Cc1cc(O)cc(C)c1/C=C/c1cncc(C(=O)N(C)C)c1`: the growth inhibition is -3.75 ± 3.3%.
As to `COc1ccc2ncn(-c3cc(O[C@H](C)c4ccccc4Cl)c(C(N)=O)s3)c2c1`, the growth inhibition is 1.82 ± 0.29%.
Turning to `COc1cc2c(cc1Nc1nc(Nc3cccc(F)c3C(N)=O)c3cc[nH]c3n1)N(C(=O)CN1CCN(C(C)C)CC1)CC2`, the growth inhibition was -7.97 ± 11%.
For `O=C1NC(=O)C(N2CCc3ccccc32)=C1c1ccc(Cl)cc1`, the growth inhibition came to 14.5 ± 6%.
In the case of `CCc1cccc(NC(=O)Nc2ccc(Oc3ccc4nc(NC(=O)OC)[nH]c4c3)cc2)c1`, the growth inhibition came to 9.75 ± 3.1%.
As for `COc1cccc(-n2cnc3c(N/N=C/c4ccncc4)ncnc32)c1`, the growth inhibition was -10.6 ± 15%.
Then `c1ccc(-c2nc3n(c2-c2ccc4c(c2)OCO4)CCC3)nc1`, with -10.3 ± 17%.
As for `N#CC(=C(/N)Sc1ccccc1N)/C(C#N)=C(\N)Sc1ccccc1N`, the growth inhibition is 51.1 ± 42%.
Consider `C[C@@H](Oc1cc(-n2cnc3ccc(CN4CCN(C)CC4)cc32)sc1C(N)=O)c1ccccc1C(F)(F)F`, for which the growth inhibition was found to be 88.5 ± 8.4%.
In the case of `COC(=O)c1ccc2c(C(=Nc3ccc(N(C)C(=O)CN4CCN(C)CC4)cc3)c3ccccc3)c(O)[nH]c2c1` [BIBF1120 (Vargatef)], the growth inhibition turned out to be 21.6 ± 14%.
With `COc1ccc2c3n(c(=NC(=O)c4cccnc4)nc2c1OC)CCN3`, the growth inhibition is -0.968 ± 4.8%.
As to `COc1cc(Nc2ncc(F)c(Nc3ccc4c(n3)N(COP(=O)(O)O)C(=O)C(C)(C)O4)n2)cc(OC)c1OC` [R788 (Fostamatinib)], the growth inhibition was 12.5 ± 9.9%.
Take `Nc1ncnc2c1c(-c1cccc(OCc3ccccc3)c1)cn2C1CC(CN2CCCC2)C1` (stereo not drawn): the growth inhibition is 61.4 ± 52%.
As for `c1ccc(Cc2nc3ccc(Nc4ncnc5ccccc45)cc3[nH]2)cc1`, the growth inhibition was -14.5 ± 19%.
Then `O=C(Nc1n[nH]c2nnc(-c3cccnc3)cc12)C1CC1`, with -0.393 ± 1.3%; and `COC(=O)c1cncc(/C=C/c2c(C)cc(O)cc2C)c1`, with -6.45 ± 1.7%; and `COc1cc2ncn(-c3cc(OCc4ccccc4C(F)(F)F)c(C(C)=O)s3)c2cc1OC`, with 11.2 ± 1.6%.
As for `C[C@H](NC(=O)/C(C#N)=C/c1cccc(Br)n1)c1ccccc1`, the figure is 99 ± 0.21%; as for `COC(=O)Nc1nc2ccc(S(=O)(=O)c3ccc(NC(=O)Nc4cc(C(F)(F)F)ccc4F)cc3)cc2[nH]1`, -13.3 ± 8.2%.
Then `CCS(=O)(=O)c1cccc(-c2cc(C(=O)NC3CCN(C)CC3)c(C)c3[nH]c4ncc(C)cc4c23)c1`, with 31.1 ± 6.9%; and `COc1cc2nccc(Oc3ccc(NC(=O)Nc4cc(C)on4)c(Cl)c3)c2cc1OC` [Tivozanib (AV-951)], with 23.7 ± 1.2%.
Turning to `Cn1cnc2c(F)c(Nc3ccc(Br)cc3Cl)c(C(=O)NOCCO)cc21` [AZD6244 (Selumetinib)], the growth inhibition came to 0.682 ± 22%.
With `CCn1c(-c2nonc2N)nc2c(C#CC(C)(C)O)ncc(OC[C@H]3CCCNC3)c21`, the growth inhibition is 98.398 ± 0.078%.
For the molecule `O=c1cc(-c2cccc3c2Sc2ccccc2S3)oc(N2CCOCC2)c1`, the growth inhibition came out at 86.2 ± 1.3%.
As for `Nc1ncnc2occ(-c3ccc(NC(=O)Nc4cc(C(F)(F)F)ccc4F)cc3)c12`, the figure is -0.902 ± 0.59%; as for `CC1=C(C(=O)Nc2ccc3[nH]ncc3c2)C(c2ccc3ccccc3c2)CC(=O)N1` (stereo not drawn), 11.5 ± 2.3%.
Consider `COC(=O)Nc1nc2ccc(Sc3ccc(NC(=O)Nc4cc(C(F)(F)F)ccc4F)cc3)cc2[nH]1`, for which the growth inhibition is -12.7 ± 13%.
Then `NS(=O)(=O)c1ccc(Nc2cc(-c3cccc(O)c3)n[nH]2)cc1`, with 10.9 ± 3.9%; and `O=C1NC(=O)C(c2cccc(Cl)c2)=C1Nc1ccc(O)c(Cl)c1`, with -7.55 ± 15%.
As to `Oc1cccc(-c2nc(-c3ccccc3)[nH]c2-c2ccncc2)c1`, the growth inhibition was -3.01 ± 1.1%.
`CC[C@@H]1C(=O)N(C)c2cnc(Nc3ccc(C(=O)N[C@H]4CC[C@H](N5CCN(CC6CC6)CC5)CC4)cc3OC)nc2N1C(C)C` [BI6727 (Volasertib)]: the growth inhibition is 56.9 ± 16%.
Regarding `COc1cc2c(Nc3ccc(NC(=O)c4ccccc4)cc3)ncnc2cc1OCCCN1CCOCC1`, the growth inhibition stood at 24.9 ± 20%.
On to `N#Cc1ccc2c(-c3ccnc(NC4CC4)n3)c(-c3ccc(F)cc3)nn2c1`, for which the growth inhibition was 7 ± 2.3%.
Then `Cc1cc(-c2ccccn2)cc(C)c1/C=C/c1cncc(-c2nn[nH]n2)c1`, with -7.47 ± 9.6%; and `NCC(=O)Nc1ccc(-n2nc(C(F)(F)F)cc2-c2ccc3c(ccc4ccccc43)c2)cc1`, with 85.45 ± 0.52%; and `CS(=O)(=O)CCNCc1ccc(-c2ccc3ncnc(Nc4ccc(OCc5ccccc5)cc4)c3c2)o1`, with -2.04 ± 4.2%.
Then `N#CC1(c2ccc(NC(=O)c3cccnc3NCc3ccncc3)cc2)CCCC1` [Apatinib (YN968D1)], with 12.7 ± 6.2%.
